Experimental findings from PubChem BioAssay (NCI) are described below.

The panel holds about 83,000 compounds, 20% with a hit somewhere; the sample as a whole holds those more often.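 Interpretation: 100, growth as untreated; towards 0, rising growth inhibition; 0, no net growth; 0 to -100, cell death. Compounds scoring below 10 were considered active.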 A number with no mark means an inactive call. Active and inactive are the calls of the source.

Some test systems named below: NCI-H23 lung; NCI-H226 lung; NCI-H322M lung; HOP-62 NSCLC; NCI-H460 lung; HOP-92 NSCLC; NCI-H522 lung; A549/ATCC NSCLC; 786-0 renal; COLO 205 colon; DU-145 prostate; K-562 leukemia; MALME-3M melanoma; MDA-MB-231 breast; RXF 393 renal; SF-268 CNS; SF-295 CNS; SF-539 CNS; M14 melanoma.
Test in all cases: NCI-60 one-dose screen, 48 h (100 = growth as untreated, 0 = no growth, -100 = all killed)
Common to all, as to settings: 10 µM unless noted

Turning to `COc1cc2ncnc(Nc3ccc(Oc4ccnc(C)c4)c(C)c3)c2cc1NC(=O)CC1CCSS1` (configuration not stated), the growth with NCI-H23 lung was -49.5% (active); in the assay on NCI-H226 lung, 25.8%; in the assay with NCI-H322M lung, -49.6% (active); in the assay with HOP-62 NSCLC, -50.7% (active); with NCI-H460 lung, -53.1% (active); in the assay with HOP-92 NSCLC, 62.6%. The growth is -57.6% (active) in the assay on NCI-H522 lung; -63.8% (active) in the assay on A549/ATCC NSCLC; 52.5% in the assay on 786-0 renal; -81.1% (active) in the assay with COLO 205 colon; -7.01% (active) in the assay with DU-145 prostate; -50.9% (active) in the assay on K-562 leukemia. Besides, the growth with MALME-3M melanoma is -27.5% (active); in the assay on MDA-MB-231 breast it was -27.8% (active); in the assay with RXF 393 renal, 8.74% (active); in the assay with SF-268 CNS it was -53.2% (active); with SF-295 CNS it was -65.3% (active); in the assay on SF-539 CNS, 1.45% (active). For the same compound, the growth in the assay with M14 melanoma is -65.1% (active).

On to `COc1cccc(-c2nn(-c3ccccc3)cc2-c2ccnc(NCCNS(=O)(=O)c3ccccc3)c2)c1`, for which the growth with NCI-H23 lung was 39.5%; with NCI-H226 lung, 41.2%; in the assay with NCI-H322M lung, 62.8%; in the assay on HOP-62 NSCLC it was 58.6%; in the assay on NCI-H460 lung, 28.6%; in the assay on HOP-92 NSCLC it was 19.4%. Besides, the growth in the assay on NCI-H522 lung was 9.95% (active); in the assay on A549/ATCC NSCLC, 34.4%; with 786-0 renal, 42.7%; in the assay with COLO 205 colon it was 10.6%; with DU-145 prostate it was 57.5%; in the assay with K-562 leukemia, 6.57% (active). For the same compound, the growth in the assay with MALME-3M melanoma was 69.1%; in the assay with MDA-MB-231 breast, 18.4%; in the assay on RXF 393 renal, 63.7%; in the assay with SF-268 CNS it was 50%; in the assay on SF-295 CNS, 20.6%; with SF-539 CNS, 57.1%. The growth in the assay with M14 melanoma was 29.8%.

Regarding `O=S(=O)(NCCNc1cc(-c2cn(-c3ccccc3)nc2-c2cccc(O)c2)ccn1)c1ccc(C(F)(F)F)cc1`, the growth was 41.8% in the assay on NCI-H23 lung; 57.8% with NCI-H226 lung; 75.3% in the assay on NCI-H322M lung; -60% (active) in the assay with HOP-62 NSCLC; 42.3% in the assay on NCI-H460 lung; 38.4% in the assay with HOP-92 NSCLC. Also, the growth in the assay on NCI-H522 lung is 55.7%; in the assay on A549/ATCC NSCLC it was 41.6%; with 786-0 renal it was 35.8%; with COLO 205 colon, -21.4% (active); in the assay with DU-145 prostate, 71.8%; in the assay on K-562 leukemia it was 7.03% (active). Besides, the growth in the assay on MALME-3M melanoma was 60.2%; in the assay on MDA-MB-231 breast, 5.29% (active); with RXF 393 renal, 40.5%; with SF-268 CNS, 50%; in the assay on SF-295 CNS, 38.6%; with SF-539 CNS it was 60.1%. In the assay on M14 melanoma, the growth was 32.1%.

With `COc1cccc(-c2nn(-c3ccccc3)cc2-c2ccnc(NCCNS(=O)(=O)c3ccc(C(F)(F)F)cc3)c2)c1`, the growth in the assay with NCI-H23 lung was 17.1%; in the assay on NCI-H226 lung it was 34.8%; in the assay with NCI-H322M lung, 45.1%; in the assay with HOP-62 NSCLC, 35.6%; with NCI-H460 lung, 11.4%; in the assay with HOP-92 NSCLC, -10.9% (active). For the same compound, the growth in the assay on NCI-H522 lung is 1.9% (active); in the assay with A549/ATCC NSCLC, 14.2%; in the assay on 786-0 renal it was 3.75% (active); in the assay on COLO 205 colon, -73.5% (active); in the assay with DU-145 prostate it was 46.6%; with K-562 leukemia, 3.79% (active). Also, the growth in the assay on MALME-3M melanoma is -17.9% (active); in the assay on MDA-MB-231 breast, 6.28% (active); in the assay with RXF 393 renal, -22.2% (active); in the assay with SF-268 CNS, 36%; with SF-295 CNS, 3.05% (active); in the assay on SF-539 CNS it was 2.91% (active). Besides, in the assay with M14 melanoma, the growth is 13.6%.

`CNC(=O)c1cc(Oc2ccc3nc(NC(=O)Nc4ccc(Cl)cc4)sc3c2)ccn1`: the growth with NCI-H23 lung was 69%; in the assay on NCI-H226 lung, 67.9%; with NCI-H322M lung it was 66.8%; with HOP-62 NSCLC, 6.54% (active); in the assay with NCI-H460 lung it was 64.4%; with HOP-92 NSCLC, 63.3%. Further, the growth with NCI-H522 lung is 78%; in the assay with A549/ATCC NSCLC it was 44.1%; with 786-0 renal, 75.3%; with COLO 205 colon it was 79.4%; in the assay on DU-145 prostate, 53.2%; in the assay with K-562 leukemia it was 65.6%. For the same compound, the growth was 17.7% in the assay on MALME-3M melanoma; 34.4% in the assay with MDA-MB-231 breast; 50.8% in the assay on RXF 393 renal; 56.2% with SF-268 CNS; 66.3% in the assay on SF-295 CNS; 83.5% in the assay on SF-539 CNS. In the assay on M14 melanoma, the growth was 63%.

With `O=S(=O)(NCCNc1cc(-c2cn(-c3ccccc3)nc2-c2cccc(O)c2)ccn1)c1cccc(F)c1`, the growth with NCI-H23 lung was 45.8%; in the assay on NCI-H226 lung, 55.3%; in the assay with NCI-H322M lung, 56.2%; with HOP-62 NSCLC, 56.7%; with NCI-H460 lung, 33.1%; in the assay on HOP-92 NSCLC, 51.1%. Moreover, the growth in the assay with NCI-H522 lung is 26.7%; in the assay on A549/ATCC NSCLC it was 42.4%; in the assay with 786-0 renal, 16.8%; with COLO 205 colon, -4.68% (active); with DU-145 prostate, 63.5%; in the assay on K-562 leukemia, 7.94% (active). The growth is 64.9% in the assay with MALME-3M melanoma; 11.5% with MDA-MB-231 breast; 62.3% in the assay on RXF 393 renal; 54.9% with SF-268 CNS; 22.4% with SF-295 CNS; 51.2% in the assay on SF-539 CNS. Also, the growth with M14 melanoma is 31.8%.

For the compound `CC[C@]12C=CCN3CC[C@@]4(c5cc([C@H]6CCC(=O)N6)c(OC)cc5N(C)[C@H]4[C@@](O)(C(=O)OC)[C@@H]1OC(C)=O)[C@@H]32`, the growth with NCI-H23 lung is 100% [2.5 µM]; with NCI-H226 lung, 92.7% [2.5 µM]; in the assay on NCI-H322M lung it was 99.8% [2.5 µM]; with HOP-62 NSCLC it was 98.1% [2.5 µM]; with NCI-H460 lung it was 107% [2.5 µM]; in the assay on HOP-92 NSCLC, 98.5% [2.5 µM]. Also, the growth in the assay on NCI-H522 lung was 93% [2.5 µM]; in the assay with A549/ATCC NSCLC, 100% [2.5 µM]; with 786-0 renal it was 104% [2.5 µM]; with COLO 205 colon, 108% [2.5 µM]; in the assay with DU-145 prostate, 119% [2.5 µM]; in the assay on K-562 leukemia it was 105% [2.5 µM]. Besides, the growth with MALME-3M melanoma is 97.5% [2.5 µM]; in the assay with MDA-MB-231 breast, 98.7% [2.5 µM]; in the assay on RXF 393 renal, 113% [2.5 µM]; in the assay on SF-268 CNS, 116% [2.5 µM]; with SF-295 CNS it was 100% [2.5 µM]; in the assay on SF-539 CNS it was 92.4% [2.5 µM]. Also, in the assay with M14 melanoma, the growth was 95.5% [2.5 µM].

As for `O=S(=O)(NCCCNc1cc(-c2cn(-c3ccccc3)nc2-c2cccc(O)c2)ccn1)c1ccc(F)cc1`, the growth was 44.4% with NCI-H23 lung; 54.1% in the assay on NCI-H226 lung; 51.2% in the assay on NCI-H322M lung; 53.8% in the assay with HOP-62 NSCLC; 24.9% in the assay on NCI-H460 lung; 57.7% with HOP-92 NSCLC. The growth with NCI-H522 lung is 37.6%; in the assay on A549/ATCC NSCLC, 38.8%; in the assay with 786-0 renal, -4.8% (active); with COLO 205 colon, -66.1% (active); in the assay with DU-145 prostate it was 59.5%; in the assay on K-562 leukemia it was 3% (active). For the same compound, the growth in the assay with MALME-3M melanoma is 35.9%; in the assay on MDA-MB-231 breast, -0.971% (active); in the assay with RXF 393 renal, 39.7%; with SF-268 CNS it was 44.5%; in the assay on SF-295 CNS it was 5.71% (active); in the assay on SF-539 CNS it was 38.8%. In addition, the growth in the assay with M14 melanoma was 26.6%.
